The results in this text go back to PubChem BioAssay (NCATS).

Records with an inconclusive call do not appear. The source made the active and inactive calls. Calls follow the shape of the dose curve; as a rule, active = well fitted cell-killing curve with a large enough effect; inconclusive = small, poorly fitted or top-dose-only effect, or effect the other way; inactive = no such curve, though single readings can be large or run the other way.
Potency is read from the fitted curve at half-maximal effect.

One experiment is described as follows: Quantitative High-Throughput drug screen in 47 multiple myeloma cell lines against the NCATS MIPE library collection: OPM1_PLB cell viability assay (AID 1918989). Also: nearly all actives have a fitted effect of over 40% in size.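 As to viability (% of control): 100% = DMSO-only wells and 0% = media-only wells.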 The conditions noted are these: CellTiter-Glo, 48 h; series mostly up to 45.8 µM. The method, boiled down:
(§1)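 Cells were exposed to library compounds for 48 hours, after which ATP was measured by CellTiter-Glo. Signal was taken as median relative luminescence units.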
In the case of `CCCn1c(=O)c2[nH]c(-c3cnn(Cc4cccc(C(F)(F)F)c4)c3)nc2n(CC)c1=O`, the Potency entry was “inactive”.
Regarding `O=C(C=Cc1cccnc1)NCCCCC1CCN(C(=O)c2ccccc2)CC1`, the Potency was 0.0118 µM (active).
With `O=C(O)CO.[NH2-].[NH2-].[Pt+2]`, the Potency entry is “inactive”.
Still for that read-out and setting: the same measure for `Cc1c(NC(=O)OC[C@@H]2COCCN2)cn2ncnc(Nc3ccc4c(cnn4Cc4cccc(F)c4)c3)c12`: 4.18 µM (active); for `O=C1CCC[C@@H]2[C@H]3CCC[N+]4([O-])CCC[C@@H](CN12)[C@@H]34` (stereo not given in full): “inactive”.
Consider `CCOC(=O)C1=C(C)NC2=C(C(=O)CC(C)(C)C2)C1c1ccc(-c2ccccc2)cc1` (stereo not given), for which the Potency was 16.6 µM (active).
As for `C=CC(=O)Nc1cccc(Oc2nc(Nc3ccc(N4CCN(C)CC4)cc3OC)ncc2Cl)c1`, the Potency is 0.662 µM (active).
On to `COc1cc(Nc2ncc(F)c(Nc3ccc4c(n3)N(COP(=O)(O)O)C(=O)C(C)(C)O4)n2)cc(OC)c1OC`, for which the Potency was 1.87 µM (active).
Regarding `C[C@]12CC[C@H](O)CC1=CCC1C2CC[C@]2(C)C(n3cnc4ccccc43)=CCC12` (stereo not given in full), the Potency entry was “inactive”.
As for `COc1cccc(Nc2c(C(N)=O)cnc3c(C)cc(S(=O)(=O)c4cccc(C(=O)N(C)C)c4)cc23)c1`, the Potency entry was “inactive”.
In the case of `CCCCN1CCC(CNC(=O)c2c3n(c4ccccc24)CCCO3)CC1`, the Potency was 23.5 µM (active).
`CNC(=O)CN1CCC(Oc2cc3c(Nc4cccc(Cl)c4F)ncnc3cc2OC)CC1`: the Potency was 0.0332 µM (active).
In the case of `COc1ccc(CC2c3cc(OC)c(OC)cc3CC[N+]2(C)CCC(=O)OCCCCCOC(=O)CC[N+]2(C)CCc3cc(OC)c(OC)cc3C2Cc2ccc(OC)c(OC)c2)cc1OC` (stereo not given), the viability (% of control) is 96.3% [at 5.15 µM] (inactive).
In the case of `Nc1cccc(-c2cc3c(Oc4cccc(O)c4)ncnc3[nH]2)c1`, the Potency was 20.9 µM (active).
As to `CCN1CCN(Cc2ccc(-c3cc4c(N[C@H](C)c5ccccc5)ncnc4[nH]3)cc2)CC1`, the Potency is 0.372 µM (active).
On the same count and under the same terms, then `Cc1c(Cn2c(C)nc3c(C(=O)O)cc(N4CCOCC4)cc32)cccc1C(F)(F)F`, with 18.7 µM (active).
As to `NCC(=O)Nc1ccc(-n2nc(C(F)(F)F)cc2-c2ccc3c(ccc4ccccc43)c2)cc1`, the Potency is 18.7 µM (active).
`COc1ccc(C=Cc2cc(OC)c(OC)c(OC)c2)cc1O`: the Potency entry is “inactive”.
Turning to `CNC(=O)c1ccc(-c2cnc3ncc(Cc4ccc5ncccc5c4)n3n2)cc1F`, the Potency entry was “inactive”.
`O=C(O)[C@H](Cc1c[nH]c2ccccc12)N1C(=O)c2ccccc2C1=O`: the Potency result is “inactive”.
Take `NC(=O)c1cccc2cn(-c3ccc([C@@H]4CCCNC4)cc3)nc12`: the Potency result is “inactive”.
On to `CC(O)C1C(=O)N2C(C(=O)O)=C(SC3CNC(C(=O)N(C)C)C3)C(C)C12` (stereo not given), for which the Potency result was “inactive”.
Regarding `Nc1ccc(C(=O)c2cc3c(ccc4ccccc43)[nH]2)cc1`, the Potency was 7.43 µM (active).
Regarding `COC(=O)C[C@](O)(CCCC(C)(C)O)C(=O)O[C@@H]1C(OC)=C[C@]23CCCN2CCc2cc4c(cc2[C@H]13)OCO4`, the Potency entry is “inactive”.
The same measure, in the same setting: the same measure for `Cc1nc2ccc(CN(C)c3ccc(C(=O)N[C@@H](CCC(=O)O)C(=O)O)s3)cc2c(=O)[nH]1`: 0.469 µM (active).

A further experiment can be described thus: Quantitative High-Throughput drug screen in 47 multiple myeloma cell lines against the NCATS MIPE library collection: SKMM1_PLB cell viability assay (AID 1919863). Also: nearly all actives have a fitted effect of over 35% in size. The conditions noted are these: SKMM1 myeloma viability, CellTiter-Glo ATP, 48 h; viability: stronger effect = lower value. The method, boiled down: as §1
Turning to `O=C(C=Cc1cccnc1)NCCCCC1CCN(C(=O)c2ccccc2)CC1`, the Potency was 0.059 µM (active).
For orientation: viability means a read-out of living cells in per cent, often relative to untreated cells. Take `CC(C)(O)CCc1ccc(OCc2cc(-c3cccc(OC(F)F)c3)c3ncccc3c2)cc1`: the viability was 123% (inactive).
Turning to `CCOC(=O)C1=C(C)NC2=C(C(=O)CC(C)(C)C2)C1c1ccc(-c2ccccc2)cc1` (stereo not given), the Potency was 23.5 µM (active).
Take `C[C@]12CC[C@H](O)CC1=CCC1C2CC[C@]2(C)C(n3cnc4ccccc43)=CCC12` (stereo not given in full): the viability was 80.8% (inactive).
For the compound `Cc1ccc(S(=O)(=O)Nc2cc(Cl)ccc2C(=O)Nc2nc(-c3ccccc3)cs2)cc1`, the Potency was 16.6 µM (active).
With `COc1cccc(Nc2c(C(N)=O)cnc3c(C)cc(S(=O)(=O)c4cccc(C(=O)N(C)C)c4)cc23)c1`, the viability was 113% (inactive).
As to `CCCCN1CCC(CNC(=O)c2c3n(c4ccccc24)CCCO3)CC1`, the Potency was 16.6 µM (active).
For `Cc1c(C)n(Cc2ccc(-c3ccccc3C(=O)O)cc2)c2ccc(C(=O)N[C@@H](C)c3ccc([N+](=O)[O-])cc3)cc12`, the viability is 123% (inactive).
As for `CNC(=O)CN1CCC(Oc2cc3c(Nc4cccc(Cl)c4F)ncnc3cc2OC)CC1`, the Potency is 0.0264 µM (active).
For `Nc1nc(-c2nn(Cc3ccccc3F)c3ncccc23)nc(N)c1N1CCOCC1`, the viability is 84.5% (inactive).
With `NCC(=O)Nc1ccc(-n2nc(C(F)(F)F)cc2-c2ccc3c(ccc4ccccc43)c2)cc1`, the Potency is 37.2 µM (active).
Consider `COc1ccc(C=Cc2cc(OC)c(OC)c(OC)c2)cc1O`, for which the viability is 34.9% (inactive).
Turning to `CNC(=O)c1ccc(-c2cnc3ncc(Cc4ccc5ncccc5c4)n3n2)cc1F`, the viability is 133% (inactive).
With `O=C(O)[C@H](Cc1c[nH]c2ccccc12)N1C(=O)c2ccccc2C1=O`, the viability is 111% (inactive).
For `Nc1ccc(C(=O)c2cc3c(ccc4ccccc43)[nH]2)cc1`, the Potency is 2.96 µM (active).
